The values below come from PubChem BioAssay (NCI).

“And” between values parts separate entries of the source, which are not always exact repeats. Equal entries are not always repeated. About 83,000 compounds went through this panel and 20% of them were active in at least one assay; those are over-represented in the sample as a whole.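 Growth was measured after 48 h exposure to one concentration of compound in 96-well plates. Values under 10 count as active.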 The source made the active and inactive calls.

For the test, the system named is MDA-MB-468 breast. As to the kind of experiment: NCI-60 one-dose screen, 48 h (100 = growth as untreated, 0 = no growth, -100 = all killed). Conditions: 10 µM unless noted.
For `Cc1cc(N/N=C/c2nc(-c3ccccc3)oc2C)c2cc(Cl)ccc2n1`, the growth is -74.7% (active). Turning to `CCCCCC[C@@H](O)C/C=C\CCCCCCCC(=O)OCCOC`, the growth was 104% (inactive).

`O=[N+]([O-])c1cc(NS(=O)(=O)c2ccccc2)ccc1NS(=O)(=O)c1ccccc1`: the growth was 92.9% (inactive).

With `COc1ccc(C(=O)/C=C/c2cc(-c3ccc(OC)c(OC)c3)n[nH]2)cc1OC`, the growth was -71.6% (active). With `N#Cc1cn(Cc2ccc(Cl)cc2Cl)c(C(=O)c2ccc(Br)cc2)c1N`, the growth was 75.5% (inactive). As to `Cn1c(=O)c2[nH]c(CCCCCCCCc3nc4ccccc4[nH]3)nc2n(C)c1=O`, the growth is 10.7% (inactive) and 21.7% (inactive).

In the case of `O=C(CSc1nnc(-c2cc3c([nH]c4ccccc43)c(-c3cccc(O)c3)n2)n1-c1ccccc1)c1ccccc1`, the growth is 63% (inactive).

In the case of `Cc1cccc(/C=C/C(=O)Nc2ncc(Cc3cccc(C)c3)s2)c1`, the growth is -15.3% (active).

`CCOC(=O)c1c(Nc2ccccc2)nn2c(N)c(C#N)c(-c3ccc(Cl)cc3)nc12`: the growth is 76.8% (inactive).

On to `O=C(C[n+]1ccnc2ccccc21)c1ccc(O)c(O)c1`, for which the growth was 3.88% (active). The figure for `CC(C)(C)c1ccc(OCCCCCCCN2CCNCC2)cc1` is -54% (active); for `Cc1ccc(/C=C/C(=O)C(=O)/C=C/c2ccc(C)cc2)cc1` it is 110% (inactive). For `O=C1NC(=C(Cl)Cl)/C(=N\S(=O)(=O)NCc2ccccc2)N1`, the growth is 45.1% (inactive). For the compound `N/C(=N\OC(=O)CSc1nc2ccccc2s1)c1ccc2ccccc2c1`, the growth was 102% (inactive).

With `C#CCOc1cccc(Nc2ncc3ncn(C4CCN(C(=O)CCl)C4)c3n2)c1` (stereo not given), the growth is 24.5% [6.25 µM] (inactive). `O=C(/C=C/c1ccccc1)n1c(-c2ccc(Cl)cc2)nc2ccccc21`: the growth is -6.61% (active). For the compound `N#Cc1c(-c2ccc(C(F)(F)F)cc2)cc(N2CC(O)C2)n2c1nc1ccccc12`, the growth is 67.1% (inactive).

`COC1OCC(OS(=O)(=O)c2ccc(C)cc2)C(OC(=O)c2ccccc2)C1OC(=O)c1ccccc1` (stereo not given): the growth was 13% (inactive).

In the case of `Nc1n[nH]c2cccc(C#Cc3cccc(C(=O)Nc4ccc(CN5CCOCC5)c(C(F)(F)F)c4)c3)c12`, the growth was 66% (inactive). In the case of `C=C(C)[C@@H]1CCC=C2CC[C@]3(C)[C@H](CC[C@@H]4[C@@]5(C)CCCNC(C)(C)[C@@H]5CC[C@]43C)[C@H]21` it was -31.5% (active); in that of `COc1c(F)cc(-n2c(C(=O)N3CC(F)C3)cc3cccnc32)cc1F`, 98.4% (inactive). As to `O=C(NNC(=S)Nc1ccccc1)c1ccncc1`, the growth was 122% (inactive). Regarding `CC(C)CCCCCOC(=O)c1ccccc1SSc1ccccc1C(=O)OCCCCCC(C)C`, the growth was 109% (inactive). In the case of `CC(NNC(C)c1ccccc1)c1ccccc1` (stereo not given), the growth is 104% (inactive). Take `Cn1c(=O)c2c(-c3ccccc3F)n(-c3ccc4c(c3)OCO4)cc2n(C)c1=O`: the growth was 83.2% (inactive). On to `COC(=O)c1cccc(NC(=O)c2ccc(-c3cccc(N)c3)o2)c1`, for which the growth was 99.7% (inactive). As to `COc1ccc(-c2[nH]ncc2Nc2cc(OC)c(OC)c(OC)c2)cc1`, the growth was 21.7% (inactive). Take `CCCCCCCCCCCCN1C(C)=CS/C1=C\C=C\c1scc(C)[n+]1CCCCCCCCCCCC`: the growth is -23% (active).

Regarding `OCC(O)c1nc2ccc3[nH]ncc3c2c2c1CCCC2` (stereo not given), the growth is -28.1% (active). In the case of `Cc1cc(/C=C2\SC(=Nc3ccccc3)N(C3CCCC3)C2=O)c(C)n1-c1ccc(Cl)cc1` it was -84.2% (active).

As to `CC(=O)OC[Si](C)(C)c1ccccc1`, the growth is 95.3% (inactive).

Take `O=C(Cc1ccc(F)c(F)c1)Nc1cc(C2(C(F)(F)F)CC2)nn1Cc1ccccc1`: the growth was -33.1% (active). As to `O=C1[C@H]2Cc3c([nH]c4ccccc34)[C@H](c3ccc(Cl)cc3)N2C(=O)CN1C1CCN(CC2CCCCC2)CC1`, the growth is 62.7% (inactive). For `CN1CCN(C(=O)OCc2ccc3c(Cl)cc(Cl)c(O)c3n2)CC1`, the growth was 67.1% (inactive).

As for `C=C1CC[C@@H]2[C@](C)(COC(C)=O)[C@H](OC(C)=O)CC[C@@]2(C)[C@@H]1CC(Nc1ccc(S(=O)(=O)Nc2ccc(Cl)nn2)cc1)C1=CCOC1=O` (stereo not given in full), the growth is -32.3% (active). The figure for `CCCCOP(=O)(OCCCC)C(C(=O)OCC)C(CC(=O)OCC)C(=O)OCC` (stereo not given) is 124% (inactive). The figure for `COc1cnccc1-c1nc2ccc3[nH]ncc3c2c2c1CCCC2` is 39.6% (inactive); for `COc1cc2cc(Oc3ccc(NC(=O)Nc4ccc(Cl)c(C(F)(F)F)c4)cc3)c(C)nc2cc1OCCN1CCCCC1` it is -72.3% (active).

As to `CC1(COc2ccc3ncc(C#Cc4cncc(C(=O)Nc5cc(C(C)(C)C)on5)c4)n3n2)COC1`, the growth was 85% (inactive). Regarding `CCN=c1cc2sc3cc(NCC)c(C)cc3nc-2cc1C`, the growth is 30.7% (inactive).
